Inconclusive results are not listed. Activity calls are given as the source filed them. How the source made its calls: active means hit-call score of the fitted dose curve at least 0.9, where 1 is the maximum; inconclusive means response in the unintended direction; inactive means score below 0.9.
Columns and labels:
[1] = biological target: human Adrenergic, Alpha 2c Receptor (Adra2C), ADRA2C (gene 152) (UniProt P18825); assay: NVS_GPCR_hAdra2C: NovaScreen (NVS) G Protein-Coupled Receptor Assay for human Adrenergic, Alpha 2c Receptor (Adra2C) (AID 2283259)
Outline: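 Screened first in duplicate at 25 uM, with actives then run as concentration series. Membranes from Sf9 cells were exposed for 1 h, and displacement of radioligand was counted after filtration, using DMSO as baseline.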

[2] = biological target: Beta-2 adrenergic receptor (Homo sapiens) (UniProt P07550); assay: NVS_GPCR_hAdrb2: NovaScreen (NVS) G Protein-Coupled Receptor Assay for human Adrenergic, Beta 2 Receptor (Adrb2) (AID 2283261)
Outline: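 Compounds screened in duplicate at 25 uM, then actives in concentration series. Human beta-2 receptor from CHO material, cell-free; radioligand displacement after 1 h measured by filtration and scintillation against DMSO baseline.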

[3] = biological target: human Adenosine A2a Receptor (AdoRA2a), ADORA2A (gene 135) (UniProt P29274); assay: NVS_GPCR_hAdoRA2a: NovaScreen (NVS) G Protein-Coupled Receptor Assay for human Adenosine A2a Receptor (AdoRA2a) (AID 2283256)
Outline: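 Compounds screened in duplicate at 25 uM, with actives followed up in concentration series, for displacement of a radioligand from HEK293-derived receptor protein. Bound counts read by filter scintillation at 1.5 hours, DMSO as baseline.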

[4] = biological target: human Serotonin, 5-Hydroxytryptamine Receptor 6 (5HT6), HTR6 (gene 3362) (UniProt P50406); assay: NVS_GPCR_h5HT6: NovaScreen (NVS) G Protein-Coupled Receptor Assay for human Serotonin, 5-Hydroxytryptamine Receptor 6 (5HT6) (AID 2283253)
Outline: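 Filter scintillation counting of radioligand displacement from HEK293-expressed 5HT6, 1 hour post-dose, with loss of signal relative to DMSO. Single 25 uM duplicates first, with concentration series for confirmation.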

[5] = system: guinea pig Muscarinic, Peripheral (Mperiperal) Receptor, Non-selective Binding, gene 100379235; assay: NVS_GPCR_gMPeripheral_NonSelective: NovaScreen (NVS) G Protein-Coupled Receptor Assay for guinea pig Muscarinic, Peripheral (Mperiperal) Receptor, Non-selective Binding (AID 2283250)
Outline: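 Screened in duplicate at 25 uM, hits retested in concentration series to 50 uM max, using bladder membrane radioligand displacement from guinea pig. Filtration and scintillation counting 1 h post-dose, fitted relative to DMSO.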

[6] = biological target: guinea pig Opioid, Kappa 1 Receptor (OpiateK), OPRK1 (gene 100135587) (UniProt P41144); assay: NVS_GPCR_gOpiateK: NovaScreen (NVS) G Protein-Coupled Receptor Assay for guinea pig Opioid, Kappa 1 Receptor (OpiateK) (AID 2283252);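 further: radioligand displacement from kappa opioid receptor in guinea pig cerebellar membranes; active means reduced radioligand binding relative to DMSO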
Outline: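 Radioligand competition binding using guinea pig cerebellum membrane fraction; 2 h exposure; filter radiodetection. Single concentration 25 uM (duplicate), follow-up concentration-response for actives.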

[7] = biological target: human Dopamine Receptor D2 (DRD2), DRD2 (gene 1813) (UniProt P14416); assay: NVS_GPCR_hDRD2s: NovaScreen (NVS) G Protein-Coupled Receptor Assay for human Dopamine Receptor D2 (DRD2) (AID 2283266)
Outline: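 Test compound (25 uM, duplicate in the primary screen; concentration series at follow-up) competed with radioligand for human DRD2 in CHO-derived membrane protein. Filter-based scintillation counting was done 1.5 hours after dosing, with loss of signal analysed against DMSO.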

[8] = biological target: guinea pig Leukotriene D4 Receptor (LTD4), CYSLTR1 (gene 100135514) (UniProt Q2NNR5); assay: NVS_GPCR_gLTD4: NovaScreen (NVS) G Protein-Coupled Receptor Assay for guinea pig Leukotriene D4 Receptor (LTD4) (AID 2283248)
Outline: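 Guinea pig lung membrane preparation; bound radioligand measured by filter scintillation after 1 h, loss of signal versus DMSO marking displacement. Compounds tested at 25 uM in duplicate, hits retested to max 50 uM.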

[9] = biological target: human Serotonin, 5-Hydroxytryptamine Receptor 5A (5HT5A), HTR5A (gene 3361) (UniProt P47898); assay: NVS_GPCR_h5HT5A: NovaScreen (NVS) G Protein-Coupled Receptor Assay for human Serotonin, 5-Hydroxytryptamine Receptor 5A (5HT5A) (AID 2283251)
Outline: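 Membranes from HEK293 cells, radioligand binding read by filtration and scintillation after 1 h. Single-concentration duplicate testing at 25 uM, then concentration-response for actives; positive-direction fitting relative to DMSO.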

[10] = biological target: human Dopamine Receptor D4.4 (DRD4.4), DRD4 (gene 1815) (UniProt P21917); assay: NVS_GPCR_hDRD4.4: NovaScreen (NVS) G Protein-Coupled Receptor Assay for human Dopamine Receptor D4.4 (DRD4.4) (AID 2283264)
Outline: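 Filter-binding assay with a tritiated or iodinated ligand, cell-free receptor prepared from CHO, 1 hour. Loss of bound radioactivity versus DMSO; single 25 uM duplicate screen, then concentration-response for actives.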

[11] = biological target: human Adrenergic, Beta 3 Receptor (Adrb3), ADRB3 (gene 155) (UniProt P13945); assay: NVS_GPCR_hAdrb3: NovaScreen (NVS) G Protein-Coupled Receptor Assay for human Adrenergic, Beta 3 Receptor (Adrb3) (AID 2283262)
Outline: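 A cell-free filter binding assay read by scintillation counting, with displacement of a specific radioligand measured after 1 hour. The receptor source was SK-N-MC extracts (cells pretreated with isoproterenol and 8-bromo-cAMP). Compounds were first tested at 25 uM in duplicate and then in concentration series.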

[12] = biological target: human Serotonin, 5-Hydroxytryptamine Receptor 7 (5HT7), HTR7 (gene 3363) (UniProt P34969); assay: NVS_GPCR_h5HT7: NovaScreen (NVS) G Protein-Coupled Receptor Assay for human Serotonin, 5-Hydroxytryptamine Receptor 7 (5HT7) (AID 2283255);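 further: hits reduce specific radioligand binding relative to DMSO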
Outline: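 Filter-bound radioactivity counted after 1 h, with loss of specific radioligand binding fitted against DMSO. Membrane protein came from CHO cells expressing human 5HT7. Chemicals were tested first at 25 uM in duplicate, then in concentration series if active.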

[13] = biological target: human Adenosine A1 Receptor (AdoRA1), ADORA1 (gene 134) (UniProt P30542); assay: NVS_GPCR_hAdoRA1: NovaScreen (NVS) G Protein-Coupled Receptor Assay for human Adenosine A1 Receptor (AdoRA1) (AID 2283254)
Outline: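 Each chemical is first tested twice at 25 uM, actives later in dilution series, against a radioligand bound to human cortex membranes; after 1 h, filter-retained counts are compared with DMSO controls, lower signal indicating displacement.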

[14] = biological target: human Histamine 1 Receptor (H1), HRH1 (gene 3269) (UniProt P35367); assay: NVS_GPCR_hH1: NovaScreen (NVS) G Protein-Coupled Receptor Assay for human Histamine 1 Receptor (H1) (AID 2283268)
Outline: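 Filter-based scintillation detection of radioligand binding to human H1, 1 h incubation; chemicals screened in duplicate at 25 uM, then concentration-response; signal loss relative to DMSO taken as activity.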

[15] = biological target: human Serotonin, 5-Hydroxytryptamine Receptor 2A (5HT2A), HTR2A (gene 3356) (UniProt P28223); assay: NVS_GPCR_h5HT2A: NovaScreen (NVS) G Protein-Coupled Receptor Assay for human Serotonin, 5-Hydroxytryptamine Receptor 2A (5HT2A) (AID 2283249)
Outline: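 Radioligand displacement on human cortex tissue extract, counted by filtration and scintillation 1.5 h post-dosing. Initial single-concentration screen at 25 uM in duplicate, concentration series in follow-up; DMSO as baseline.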

[16] = biological target: human Adrenergic, Alpha 2A Receptor (Adra2A), ADRA2A (gene 150) (UniProt P08913); assay: NVS_GPCR_hAdra2A: NovaScreen (NVS) G Protein-Coupled Receptor Assay for human Adrenergic, Alpha 2A Receptor (Adra2A) (AID 2283257)
Outline: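 Displacement of a specific radioligand from HT29 membrane protein was counted by filter scintillation after 1 h. Compounds were screened in duplicate at 25 uM, and actives were retested in concentration series. Fitting was positive-direction against DMSO.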

[17] = biological target: human Adrenergic, Beta 1 Receptor (Adrb1), ADRB1 (gene 153) (UniProt P08588); assay: NVS_GPCR_hAdrb1: NovaScreen (NVS) G Protein-Coupled Receptor Assay for human Adrenergic, Beta 1 Receptor (Adrb1) (AID 2283258)
Outline: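 Membranes/protein extracted from human neuroepithelioma cells, radioligand competition binding read by filtration and scintillation 2 h post-dose. Single 25 uM duplicate screen, then concentration-response follow-up; DMSO as negative control.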

Sequence of human Adenosine A2a Receptor (AdoRA2a), ADORA2A (gene 135) (P29274 whole entry, looked up): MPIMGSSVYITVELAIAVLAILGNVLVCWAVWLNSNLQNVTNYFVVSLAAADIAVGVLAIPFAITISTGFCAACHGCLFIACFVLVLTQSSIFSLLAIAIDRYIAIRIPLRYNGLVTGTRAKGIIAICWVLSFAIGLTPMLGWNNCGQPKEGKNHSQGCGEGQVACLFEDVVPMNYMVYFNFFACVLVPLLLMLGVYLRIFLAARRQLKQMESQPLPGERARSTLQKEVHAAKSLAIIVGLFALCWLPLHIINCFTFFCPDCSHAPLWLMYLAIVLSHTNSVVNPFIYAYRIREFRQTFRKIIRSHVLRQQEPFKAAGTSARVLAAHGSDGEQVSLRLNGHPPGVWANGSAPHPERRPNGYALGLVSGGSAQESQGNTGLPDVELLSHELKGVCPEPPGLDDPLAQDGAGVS
Sequence of human Adrenergic, Alpha 2c Receptor (Adra2C), ADRA2C (gene 152) (P18825 whole entry, looked up): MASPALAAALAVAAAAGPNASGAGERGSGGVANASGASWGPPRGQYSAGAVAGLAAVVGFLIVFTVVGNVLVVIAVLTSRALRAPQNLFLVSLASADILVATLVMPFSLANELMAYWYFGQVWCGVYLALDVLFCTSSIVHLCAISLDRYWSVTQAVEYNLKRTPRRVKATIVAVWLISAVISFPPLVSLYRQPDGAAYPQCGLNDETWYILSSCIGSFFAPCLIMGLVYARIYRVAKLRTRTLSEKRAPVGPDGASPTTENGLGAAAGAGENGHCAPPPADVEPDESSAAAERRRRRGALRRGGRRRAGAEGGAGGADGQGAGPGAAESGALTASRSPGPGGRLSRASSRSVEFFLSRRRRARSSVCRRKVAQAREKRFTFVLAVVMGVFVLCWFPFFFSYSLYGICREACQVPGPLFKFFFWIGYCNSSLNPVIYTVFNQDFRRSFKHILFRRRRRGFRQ
Sequence of Beta-2 adrenergic receptor (Homo sapiens) (P07550 whole entry, looked up): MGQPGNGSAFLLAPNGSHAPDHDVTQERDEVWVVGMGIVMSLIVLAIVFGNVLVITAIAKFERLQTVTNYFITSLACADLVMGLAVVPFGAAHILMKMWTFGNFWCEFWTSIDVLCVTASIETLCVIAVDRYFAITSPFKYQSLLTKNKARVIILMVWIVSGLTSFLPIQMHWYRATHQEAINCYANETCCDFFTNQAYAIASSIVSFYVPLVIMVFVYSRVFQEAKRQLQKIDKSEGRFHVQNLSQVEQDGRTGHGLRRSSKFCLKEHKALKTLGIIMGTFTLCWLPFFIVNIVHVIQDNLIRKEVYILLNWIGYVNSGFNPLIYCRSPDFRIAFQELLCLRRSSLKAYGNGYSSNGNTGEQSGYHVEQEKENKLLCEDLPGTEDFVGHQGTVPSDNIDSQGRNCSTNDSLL
Sequence of human Dopamine Receptor D2 (DRD2), DRD2 (gene 1813) (P14416 whole entry, looked up): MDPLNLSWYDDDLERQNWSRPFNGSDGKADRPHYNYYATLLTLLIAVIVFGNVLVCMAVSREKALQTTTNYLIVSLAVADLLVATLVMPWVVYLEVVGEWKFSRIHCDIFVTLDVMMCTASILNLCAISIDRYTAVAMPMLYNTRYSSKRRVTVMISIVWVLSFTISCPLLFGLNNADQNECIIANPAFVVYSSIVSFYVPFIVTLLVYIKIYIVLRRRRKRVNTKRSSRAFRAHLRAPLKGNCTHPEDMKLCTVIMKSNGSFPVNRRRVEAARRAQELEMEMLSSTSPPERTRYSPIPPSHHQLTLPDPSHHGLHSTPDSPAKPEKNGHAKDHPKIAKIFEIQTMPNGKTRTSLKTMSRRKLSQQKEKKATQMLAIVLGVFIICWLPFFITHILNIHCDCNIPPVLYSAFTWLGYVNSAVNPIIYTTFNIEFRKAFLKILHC
Sequence of human Adenosine A1 Receptor (AdoRA1), ADORA1 (gene 134) (P30542 whole entry, looked up): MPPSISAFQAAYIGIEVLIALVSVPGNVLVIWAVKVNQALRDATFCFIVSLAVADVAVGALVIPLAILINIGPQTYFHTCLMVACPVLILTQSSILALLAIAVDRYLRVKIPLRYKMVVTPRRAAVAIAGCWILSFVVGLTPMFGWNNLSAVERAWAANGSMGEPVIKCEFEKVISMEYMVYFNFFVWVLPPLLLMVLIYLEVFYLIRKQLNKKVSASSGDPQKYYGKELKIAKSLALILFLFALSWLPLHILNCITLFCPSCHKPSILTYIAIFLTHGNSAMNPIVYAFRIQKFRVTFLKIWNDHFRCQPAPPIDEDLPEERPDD
Sequence of human Serotonin, 5-Hydroxytryptamine Receptor 5A (5HT5A), HTR5A (gene 3361) (P47898 whole entry, looked up): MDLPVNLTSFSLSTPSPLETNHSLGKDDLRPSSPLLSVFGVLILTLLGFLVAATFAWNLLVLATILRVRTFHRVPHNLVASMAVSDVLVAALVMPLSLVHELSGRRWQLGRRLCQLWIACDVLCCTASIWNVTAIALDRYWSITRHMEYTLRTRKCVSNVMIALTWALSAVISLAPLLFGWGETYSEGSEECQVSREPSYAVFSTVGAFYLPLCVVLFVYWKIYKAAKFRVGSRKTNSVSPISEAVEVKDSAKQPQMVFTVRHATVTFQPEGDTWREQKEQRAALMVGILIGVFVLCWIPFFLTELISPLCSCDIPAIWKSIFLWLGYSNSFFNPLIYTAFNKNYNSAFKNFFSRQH
Sequence of human Dopamine Receptor D4.4 (DRD4.4), DRD4 (gene 1815) (P21917 whole entry, looked up): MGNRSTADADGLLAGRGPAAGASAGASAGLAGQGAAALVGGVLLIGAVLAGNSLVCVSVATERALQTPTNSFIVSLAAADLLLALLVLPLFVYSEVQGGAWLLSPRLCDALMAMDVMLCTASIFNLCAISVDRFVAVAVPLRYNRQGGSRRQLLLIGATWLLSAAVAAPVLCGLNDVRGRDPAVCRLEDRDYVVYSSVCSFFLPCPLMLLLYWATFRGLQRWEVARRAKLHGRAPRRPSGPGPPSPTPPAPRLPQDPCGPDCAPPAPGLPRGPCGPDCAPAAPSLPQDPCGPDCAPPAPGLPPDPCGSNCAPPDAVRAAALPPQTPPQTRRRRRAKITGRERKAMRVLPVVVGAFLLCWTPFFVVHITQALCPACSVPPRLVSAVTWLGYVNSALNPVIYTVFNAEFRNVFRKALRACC
Sequence of human Serotonin, 5-Hydroxytryptamine Receptor 6 (5HT6), HTR6 (gene 3362) (P50406 whole entry, looked up): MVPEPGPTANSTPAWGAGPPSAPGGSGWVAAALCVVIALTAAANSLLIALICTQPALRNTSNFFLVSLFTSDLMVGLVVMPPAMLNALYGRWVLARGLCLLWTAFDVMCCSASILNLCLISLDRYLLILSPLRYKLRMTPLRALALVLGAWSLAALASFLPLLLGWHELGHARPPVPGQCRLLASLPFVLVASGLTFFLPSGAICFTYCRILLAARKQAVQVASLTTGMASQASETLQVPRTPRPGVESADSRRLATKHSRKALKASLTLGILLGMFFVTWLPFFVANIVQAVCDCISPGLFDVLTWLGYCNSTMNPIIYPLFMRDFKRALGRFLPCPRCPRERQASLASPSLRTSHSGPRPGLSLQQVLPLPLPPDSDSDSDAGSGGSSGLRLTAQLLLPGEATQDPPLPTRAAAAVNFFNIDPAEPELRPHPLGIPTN
Sequence of guinea pig Opioid, Kappa 1 Receptor (OpiateK), OPRK1 (gene 100135587) (P41144 whole entry, looked up): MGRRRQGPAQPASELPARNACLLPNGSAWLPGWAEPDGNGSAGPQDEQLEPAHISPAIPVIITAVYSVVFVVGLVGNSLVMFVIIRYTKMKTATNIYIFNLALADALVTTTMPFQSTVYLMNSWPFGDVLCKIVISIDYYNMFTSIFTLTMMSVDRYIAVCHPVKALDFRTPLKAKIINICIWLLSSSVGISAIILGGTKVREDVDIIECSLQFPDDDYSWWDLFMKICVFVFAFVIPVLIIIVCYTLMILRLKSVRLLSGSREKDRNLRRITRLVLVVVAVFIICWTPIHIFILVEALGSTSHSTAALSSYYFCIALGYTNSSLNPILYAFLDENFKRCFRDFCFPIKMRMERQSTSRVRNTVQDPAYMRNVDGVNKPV
Sequence of human Serotonin, 5-Hydroxytryptamine Receptor 7 (5HT7), HTR7 (gene 3363) (P34969 whole entry, looked up): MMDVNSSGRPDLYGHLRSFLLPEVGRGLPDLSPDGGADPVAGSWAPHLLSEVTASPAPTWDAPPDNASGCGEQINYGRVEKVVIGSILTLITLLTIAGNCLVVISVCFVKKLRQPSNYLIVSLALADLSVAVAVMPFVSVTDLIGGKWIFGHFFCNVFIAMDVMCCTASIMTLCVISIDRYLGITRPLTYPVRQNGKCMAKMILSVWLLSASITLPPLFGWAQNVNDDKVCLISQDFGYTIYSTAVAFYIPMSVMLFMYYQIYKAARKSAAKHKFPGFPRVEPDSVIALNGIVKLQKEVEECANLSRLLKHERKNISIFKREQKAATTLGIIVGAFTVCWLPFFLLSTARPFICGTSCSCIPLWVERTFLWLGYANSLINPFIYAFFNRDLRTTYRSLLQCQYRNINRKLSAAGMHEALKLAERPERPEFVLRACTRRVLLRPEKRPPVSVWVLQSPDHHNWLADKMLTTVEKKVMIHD
Sequence of guinea pig Leukotriene D4 Receptor (LTD4), CYSLTR1 (gene 100135514) (Q2NNR5 whole entry, looked up): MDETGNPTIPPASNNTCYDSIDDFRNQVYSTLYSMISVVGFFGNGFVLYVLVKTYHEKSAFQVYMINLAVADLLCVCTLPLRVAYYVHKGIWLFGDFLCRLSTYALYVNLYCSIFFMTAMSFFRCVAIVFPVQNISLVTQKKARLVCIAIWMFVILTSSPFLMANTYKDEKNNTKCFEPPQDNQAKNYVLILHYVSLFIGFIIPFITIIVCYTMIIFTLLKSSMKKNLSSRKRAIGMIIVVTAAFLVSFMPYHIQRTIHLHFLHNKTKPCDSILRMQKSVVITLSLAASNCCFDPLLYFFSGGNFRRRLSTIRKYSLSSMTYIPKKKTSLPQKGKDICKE
Sequence of human Adrenergic, Alpha 2A Receptor (Adra2A), ADRA2A (gene 150) (P08913 whole entry, looked up): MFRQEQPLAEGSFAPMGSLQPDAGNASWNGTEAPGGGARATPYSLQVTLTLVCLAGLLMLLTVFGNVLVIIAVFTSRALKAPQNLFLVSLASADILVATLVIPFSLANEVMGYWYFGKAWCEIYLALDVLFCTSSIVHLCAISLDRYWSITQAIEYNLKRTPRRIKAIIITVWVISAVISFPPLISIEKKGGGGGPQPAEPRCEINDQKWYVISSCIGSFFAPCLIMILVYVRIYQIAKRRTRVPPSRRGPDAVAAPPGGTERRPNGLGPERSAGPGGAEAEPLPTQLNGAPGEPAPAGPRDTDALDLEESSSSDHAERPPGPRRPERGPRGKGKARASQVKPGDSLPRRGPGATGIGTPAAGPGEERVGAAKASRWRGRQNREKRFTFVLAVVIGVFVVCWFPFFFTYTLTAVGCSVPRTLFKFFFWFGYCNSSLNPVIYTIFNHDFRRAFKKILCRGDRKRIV

Compound: CC1(C)CC(N=C=O)CC(C)(CN=C=O)C1 (centres undefined)
- outcome [1]: inactive

Compound: Cc1cccc(C)c1O
- outcome [2]: inactive

Compound: CCOc1ccc2c(c1)C(C)=CC(C)(C)N2
- outcome [3]: inactive

Compound: NCCO
- outcome [4]: inactive

Compound: Cc1nc(-c2ccc3c(c2)CCN(CCC2CCC(NC(=O)/C=C/c4ccc(F)cc4)CC2)CC3)no1 (centres undefined)
- AC50 [5]: 483 nM (active)
- AC50 [6]: 262 nM (active)
- outcome [7]: inactive

Compound: CCCCCCCC=O
- AC50 [8]: 613 nM (active)

Compound: Nc1nc(N)c2nc(CNc3ccc(C(=O)N[C@@H](CCC(=O)O)C(=O)O)cc3)cnc2n1
- AC50 [9]: 6280 nM (active)
- outcome [10]: inactive
- AC50 [7]: 18300 nM (active)

Compound: Cc1ccccc1Cl
- outcome [11]: inactive

Compound: COc1cc(S(=O)(=O)O)c(C)cc1N=Nc1c(O)ccc2cc(S(=O)(=O)O)ccc12
- outcome [6]: inactive
- AC50 [12]: 14800 nM (active)
- AC50 [1]: 13900 nM (active)
- AC50 [10]: 38700 nM (active)
- AC50 [7]: 11400 nM (active)

Compound: COc1cc(-c2nc(NC(=O)c3cc4cc(C)cc(C)c4n3CC(=O)O)sc2CCC2CCCCC2)c(OC)cc1Cl
- outcome [8]: inactive
- outcome [9]: inactive

Compound: CCOC(=O)CCC(=O)OCC
- outcome [5]: inactive
- outcome [13]: inactive
- outcome [12]: inactive
- outcome [3]: inactive
- outcome [1]: inactive
- outcome [2]: inactive
- outcome [10]: inactive
- outcome [7]: inactive
- outcome [14]: inactive

Compound: Nc1ccccc1N
- AC50 [3]: 975 nM (active)

Compound: C=CCOC(=O)c1ccccc1C(=O)OCC=C
- outcome [13]: inactive

Compound: Nc1ccc2c(c1)C(=O)c1ccccc1C2=O
- AC50 [13]: 6520 nM (active)

Compound: Oc1ccc2c(c1)OC[C@@H](N1CCC(O)(c3ccc(F)cc3)CC1)[C@H]2O
- outcome [15]: inactive
- outcome [4]: inactive
- outcome [13]: inactive
- outcome [16]: inactive
- outcome [1]: inactive
- outcome [2]: inactive
- outcome [11]: inactive
- outcome [7]: inactive

Compound: COc1ccc2c(c1)c(CC(=O)O)c(C)n2C(=O)c1ccc(Cl)cc1
- outcome [5]: inactive

Compound: CNCc1cc(F)ccc1Oc1ccc(Cl)c(Cl)c1
- AC50 [5]: 25000 nM (active)
- AC50 [6]: 12700 nM (active)

Compound: NC(=O)Cn1c(=O)cc(CCN2CCN(c3nccc4sccc34)CC2)c2ccc(F)cc21
- AC50 [15]: 2.29 nM (active)
- outcome [5]: inactive
- AC50 [9]: 834 nM (active)
- AC50 [4]: 214 nM (active)
- AC50 [12]: 15.5 nM (active)
- AC50 [16]: 2030 nM (active)
- AC50 [17]: 1380 nM (active)
- AC50 [1]: 666 nM (active)
- AC50 [2]: 8690 nM (active)
- AC50 [10]: 23 nM (active)
- AC50 [7]: 926 nM (active)
- AC50 [14]: 199 nM (active)

— PubChem BioAssay (EPA / NIEHS)
